PubChem BioAssay (EPA / NIEHS)
Several values for one entry are separate records, joined by “and”; a condition that tells them apart may be missing. Identical values can stand only once. Records with an inconclusive call do not appear. Some structures have more than one record in an assay (separate samples or runs), and their calls can disagree. Activity calls are given as the source filed them. How the source made its calls, unless noted: active means hit-call score of the fitted dose curve at least 0.9, where 1 is the maximum; inactive means score below 0.9.

Experiments:
[1] = target: Retinoic acid receptor RXR-alpha (Homo sapiens) (UniProt P19793); assay: ATG_RXRa_TRANS: Attagene TRANS-FACTORIAL HepG2 Assay for human Retinoid X Receptor alpha (RXRa) (AID 2283012; active means hit-call score of the fitted dose curve at least 0.9, where 1 is the maximum)
Sequence of Retinoic acid receptor RXR-alpha (Homo sapiens) (P19793 whole entry, looked up, the tested form may be a part): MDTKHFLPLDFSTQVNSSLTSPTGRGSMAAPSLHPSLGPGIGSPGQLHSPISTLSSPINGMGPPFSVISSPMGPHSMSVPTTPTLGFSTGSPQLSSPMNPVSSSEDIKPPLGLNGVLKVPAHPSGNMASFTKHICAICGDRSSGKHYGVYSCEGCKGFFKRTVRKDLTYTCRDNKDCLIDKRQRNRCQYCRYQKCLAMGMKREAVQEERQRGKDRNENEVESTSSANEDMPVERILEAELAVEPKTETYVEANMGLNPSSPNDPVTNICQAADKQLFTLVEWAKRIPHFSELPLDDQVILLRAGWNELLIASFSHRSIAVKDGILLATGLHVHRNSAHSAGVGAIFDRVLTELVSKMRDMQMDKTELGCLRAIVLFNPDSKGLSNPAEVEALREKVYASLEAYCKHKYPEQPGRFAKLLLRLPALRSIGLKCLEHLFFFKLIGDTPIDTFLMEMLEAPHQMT
Method in brief: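 Cells (HepG2) carried transiently transfected GAL4-responsive reporter units. Following a 24 h chemical incubation, reporter mRNA induction was read via RT-PCR fragment analysis; DMSO served as negative control and baseline.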

[2] = target: human Retinoid X Receptor beta (RXRb), RXRB (gene 6257) (UniProt P28702); assay: ATG_RXRb_TRANS: Attagene TRANS-FACTORIAL HepG2 Assay for human Retinoid X Receptor beta (RXRb) (AID 2283013; active means hit-call score of the fitted dose curve at least 0.9, where 1 is the maximum)
Sequence of human Retinoid X Receptor beta (RXRb), RXRB (gene 6257) (P28702 whole entry, looked up): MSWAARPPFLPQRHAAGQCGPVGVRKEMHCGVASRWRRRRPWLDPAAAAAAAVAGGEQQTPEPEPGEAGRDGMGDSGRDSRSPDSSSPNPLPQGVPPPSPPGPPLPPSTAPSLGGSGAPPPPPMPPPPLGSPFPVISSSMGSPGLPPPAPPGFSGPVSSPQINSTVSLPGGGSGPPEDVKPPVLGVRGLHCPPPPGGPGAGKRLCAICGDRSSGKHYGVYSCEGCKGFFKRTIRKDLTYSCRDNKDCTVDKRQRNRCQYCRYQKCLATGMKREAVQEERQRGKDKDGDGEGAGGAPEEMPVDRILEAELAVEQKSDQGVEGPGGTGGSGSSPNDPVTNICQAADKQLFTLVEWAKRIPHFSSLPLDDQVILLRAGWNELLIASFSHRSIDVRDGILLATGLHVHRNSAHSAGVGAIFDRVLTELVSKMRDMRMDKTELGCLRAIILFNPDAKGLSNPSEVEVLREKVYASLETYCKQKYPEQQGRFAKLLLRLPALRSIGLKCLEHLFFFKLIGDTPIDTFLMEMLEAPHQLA
Method in brief: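 Multiplexed TRANS reporter assay in HepG2; 24 h dosing; reporter mRNA by RT-PCR/CE fluorescence; gain-of-signal relative to DMSO.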

[3] = target: human Thyroid Receptor alpha (THRa1), THRA (gene 7067) (UniProt P10827); assay: ATG_THRa1_TRANS: Attagene TRANS-FACTORIAL HepG2 Assay for human Thyroid Receptor alpha (THRa1) (AID 2283014; active means hit-call score of the fitted dose curve at least 0.9, where 1 is the maximum)
Sequence of human Thyroid Receptor alpha (THRa1), THRA (gene 7067) (P10827 whole entry, looked up, the tested form may be a part): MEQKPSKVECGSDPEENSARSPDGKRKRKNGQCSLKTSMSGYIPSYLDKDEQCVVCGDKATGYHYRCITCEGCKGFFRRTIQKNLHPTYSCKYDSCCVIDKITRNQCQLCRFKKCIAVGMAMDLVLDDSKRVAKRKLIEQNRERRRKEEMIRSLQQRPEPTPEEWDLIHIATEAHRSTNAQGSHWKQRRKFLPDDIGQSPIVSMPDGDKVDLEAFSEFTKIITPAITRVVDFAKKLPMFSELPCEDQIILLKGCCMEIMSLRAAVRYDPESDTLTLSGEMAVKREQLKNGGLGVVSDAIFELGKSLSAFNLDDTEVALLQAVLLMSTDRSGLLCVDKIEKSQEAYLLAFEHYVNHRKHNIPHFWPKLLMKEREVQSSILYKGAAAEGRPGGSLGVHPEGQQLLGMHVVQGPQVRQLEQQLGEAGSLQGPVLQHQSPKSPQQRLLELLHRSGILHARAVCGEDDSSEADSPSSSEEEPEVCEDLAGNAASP
Method in brief: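 First, HepG2 cells receive multiple GAL4-UAS reporter units and the chimeric receptor. They are then dosed for 24 h, after which RNA is reverse-transcribed, amplified, labelled, HpaI-cut and sized by capillary electrophoresis; gain relative to DMSO is scored.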

[4] = read-out: E-selectin (Homo sapiens) (UniProt P16581); assay: BSK_3C_Eselectin: BioMAP Diversity Plus: 3C Assay for Eselectin Biomarker Activity (AID 2283015); details: primary human endothelial cells (HUVEC); actives raise or lower the signal
Method in brief: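 Human vascular endothelium from umbilical vein is exposed to test chemicals for 24 h. E-selectin levels are read by ELISA and compared with DMSO controls.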

[5] = read-out: Interleukin-1 alpha (IL1a), IL1A (gene 3552); assay: BSK_BE3C_IL1a: BioMAP Diversity Plus: BE3C Assay for Interleukin-1 alpha (IL1a) Biomarker Activity (AID 2283016); details: primary human bronchial epithelial cells; actives raise or lower the signal
Method in brief: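 Cultures of primary human bronchial epithelial cells receive test chemical. After 24 h, IL-1a is quantified by ELISA, while parallel wells are fixed in TCA and SRB-stained for total protein. Changes in either direction are fitted relative to DMSO.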

[6] = read-out: Monocyte Chemoattractant Protein-1 (MCP1), CCL2 (gene 6347); assay: BSK_3C_MCP1: BioMAP Diversity Plus: 3C Assay for Monocyte Chemoattractant Protein-1 (MCP1) Biomarker Activity (AID 2283017); details: primary human endothelial cells (HUVEC); actives raise or lower the signal
Method in brief: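 Endothelial cells from human umbilical vein are dosed with chemical, cultured 24 h, then assayed for MCP-1 by ELISA; both increases and decreases are modelled against DMSO controls.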

[7] = read-out: Monocyte Chemoattractant Protein-1 (MCP1), CCL2 (gene 6347); assay: BSK_4H_MCP1: BioMAP Diversity Plus: 4H Assay for Monocyte Chemoattractant Protein-1 (MCP1) Biomarker Activity (AID 2283018); details: primary human endothelial cells (HUVEC); actives raise or lower the signal
Method in brief: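 Readout: MCP-1 ELISA on compound-treated HUVEC, sampled 24 h post-dosing. Baseline and negative control DMSO; bidirectional fit. Overt toxicity checked alongside by sulforhodamine B protein staining at time of biomarker measurement.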

[8] = read-out: Human Leukocyte Antigen - DR isotype (HLADR), HLA-DRA (gene 3122); assay: BSK_3C_HLADR: BioMAP Diversity Plus: 3C Assay for Human Leukocyte Antigen - DR isotype (HLADR) Biomarker Activity (AID 2283019); details: primary human endothelial cells (HUVEC); actives raise or lower the signal
Method in brief: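 Endothelial cells from human umbilical vein are treated with test chemical; after 24 h, HLA-DR levels are measured by ELISA. Data are fitted in both directions using DMSO as the baseline.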

[9] = read-out: Interleukin-8 (IL8), CXCL8 (gene 3576); assay: BSK_3C_IL8: BioMAP Diversity Plus: 3C Assay for Interleukin-8 (IL8) Biomarker Activity (AID 2283020); details: primary human endothelial cells (HUVEC); actives raise or lower the signal
Method in brief: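 Human vascular endothelial cells (umbilical vein) in the 3C system; IL-8 level detected by ELISA at 24 h post-dose, with DMSO as baseline.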

[10] = read-out: Monokine induced gamma interferon (MIG), CXCL9 (gene 4283); assay: BSK_3C_MIG: BioMAP Diversity Plus: 3C Assay for Monokine induced gamma interferon (MIG) Biomarker Activity (AID 2283021); details: primary human endothelial cells (HUVEC); actives raise or lower the signal;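 on AC50: MIG protein level measured by immunoassay in the treated endothelial cultures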
Method in brief: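 After 24 h of treatment, human umbilical vein endothelial cultures (3C system) had their MIG biomarker level determined by ELISA, with DMSO serving as negative control.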

[11] = target: human Vitamin D Receptor (VDR), VDR (gene 7421) (UniProt P11473); assay: ATG_VDR_TRANS: Attagene TRANS-FACTORIAL HepG2 Assay for human Vitamin D Receptor (VDR) (AID 2283022; active means hit-call score of the fitted dose curve at least 0.9, where 1 is the maximum)
Sequence of human Vitamin D Receptor (VDR), VDR (gene 7421) (P11473 whole entry, looked up, the tested form may be a part): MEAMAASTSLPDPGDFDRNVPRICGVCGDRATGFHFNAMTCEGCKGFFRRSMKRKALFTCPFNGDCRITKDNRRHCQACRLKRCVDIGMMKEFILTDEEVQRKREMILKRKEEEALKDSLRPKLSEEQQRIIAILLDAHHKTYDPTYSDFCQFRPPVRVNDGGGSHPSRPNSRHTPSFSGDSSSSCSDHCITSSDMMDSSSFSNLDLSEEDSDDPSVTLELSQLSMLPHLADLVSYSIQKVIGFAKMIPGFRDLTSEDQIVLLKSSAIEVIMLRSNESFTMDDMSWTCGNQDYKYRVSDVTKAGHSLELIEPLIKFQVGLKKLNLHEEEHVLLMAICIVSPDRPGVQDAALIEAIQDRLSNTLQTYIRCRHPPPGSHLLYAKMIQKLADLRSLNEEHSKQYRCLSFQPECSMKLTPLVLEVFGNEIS
Method in brief: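 Fluorescence of labelled reporter cDNA fragments, resolved by capillary electrophoresis, gives mRNA induction after 24 h treatment of HepG2 cells carrying transfected Gal4-fusion reporter units. Activity is fitted in the positive direction with DMSO as baseline.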

[12] = BSK_3C_SRB: Viability Assessment in the BioMAP Diversity Plus: 3C Assay (AID 2283023); details: primary human endothelial cells (HUVEC);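 further: cells read 24 h after compound dosing; fitted both ways against DMSO so a hit may be signal rise or drop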
Method in brief: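 Cells were dosed with chemical, cultured 24 h, fixed with 10% TCA, stained with 0.1% SRB and read at 560 nm. Human umbilical vein endothelium was used; DMSO served as negative control and baseline.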

[13] = read-out: Matrix Metallopeptidase 1 (MMP1), MMP1 (gene 4312); assay: BSK_BE3C_MMP1: BioMAP Diversity Plus: BE3C Assay for Matrix Metallopeptidase 1 (MMP1) Biomarker Activity (AID 2283024); details: primary human bronchial epithelial cells; actives raise or lower the signal
Method in brief: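 Dose cells, wait 24 h, run MMP1 ELISA; cells are human bronchial epithelial primaries. Both increases and decreases relative to DMSO counted.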

[14] = BSK_3C_Vis: BioMAP Diversity Plus: 3C Assay for Morphology Visualization (AID 2283025); details: primary human endothelial cells (HUVEC);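 further: fitted both ways so gain or loss versus DMSO counts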;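 on AC50: light microscopy image of cell morphology used as background control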
Method in brief: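 Endothelial cells from human umbilical vein were treated with test chemicals for 24 h and inspected by light microscopy for changes in cell conformation.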

[15] = read-out: Pselectin, SELP (gene 6403); assay: BSK_4H_Pselectin: BioMAP Diversity Plus: 4H Assay for Pselectin Biomarker Activity (AID 2283026); details: primary human endothelial cells (HUVEC); actives raise or lower the signal
Method in brief: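 Human vascular endothelium from umbilical vein; P-selectin measured by ELISA at 24 h post-dose, with cytotoxicity checked by sulforhodamine B total-protein staining in parallel cultures (0.1% SRB after 10% TCA fixation, read at 560 nm).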

[16] = BSK_4H_SRB: Viability Assessment in the BioMAP Diversity Plus: 4H Assay (AID 2283027); details: primary human endothelial cells (HUVEC);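 further: cells exposed to compound for 24 h before staining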;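 on AC50: curves fitted both ways versus DMSO so AC50 may be loss or gain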
Method in brief: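 Human umbilical vein endothelial cells were dosed with chemical and, after 24 h, fixed with 10% TCA, stained with 0.1% sulforhodamine B, and read at 560 nm to give total protein as a cytotoxicity measure. Bidirectional fitting relative to DMSO control.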

[17] = BSK_BE3C_SRB: Viability Assessment in the BioMAP Diversity Plus: BE3C Assay (AID 2283028); details: primary human bronchial epithelial cells;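 on AC50: fitted both ways so AC50 may mark signal gain or loss versus DMSO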
Method in brief: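 Overt cytotoxicity was assessed as total protein in confluent human primary bronchial epithelial cultures 24 h after chemical addition, using 0.1% sulforhodamine B staining read at 560 nm.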

[18] = read-out: Thrombomodulin, THBD (gene 7056); assay: BSK_3C_Thrombomodulin: BioMAP Diversity Plus: 3C Assay for Thrombomodulin Biomarker Activity (AID 2283029); details: primary human endothelial cells (HUVEC); actives raise or lower the signal
Method in brief: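 Thrombomodulin ELISA, human primary HUVEC, 24 h post-dose; data fitted in both directions relative to DMSO.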

[19] = read-out: Urokinase-type plasminogen activator receptor (uPAR), PLAUR (gene 5329); assay: BSK_4H_uPAR: BioMAP Diversity Plus: 4H Assay for Urokinase-type plasminogen activator receptor (uPAR) Biomarker Activity (AID 2283030); details: primary human endothelial cells (HUVEC); actives raise or lower the signal
Method in brief: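 Chemicals are dosed onto human vascular endothelial primary cells (umbilical vein). After 24 h, uPAR is read by ELISA. Gain or loss of signal is fitted relative to DMSO.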

[20] = target: human RAR-related Orphan Receptor gamma (RORg), RORC (gene 6097) (UniProt P51449); assay: ATG_RORg_TRANS: Attagene TRANS-FACTORIAL HepG2 Assay for human RAR-related Orphan Receptor gamma (RORg) (AID 2283011; active means hit-call score of the fitted dose curve at least 0.9, where 1 is the maximum)
Sequence of human RAR-related Orphan Receptor gamma (RORg), RORC (gene 6097) (P51449 whole entry, looked up, the tested form may be a part): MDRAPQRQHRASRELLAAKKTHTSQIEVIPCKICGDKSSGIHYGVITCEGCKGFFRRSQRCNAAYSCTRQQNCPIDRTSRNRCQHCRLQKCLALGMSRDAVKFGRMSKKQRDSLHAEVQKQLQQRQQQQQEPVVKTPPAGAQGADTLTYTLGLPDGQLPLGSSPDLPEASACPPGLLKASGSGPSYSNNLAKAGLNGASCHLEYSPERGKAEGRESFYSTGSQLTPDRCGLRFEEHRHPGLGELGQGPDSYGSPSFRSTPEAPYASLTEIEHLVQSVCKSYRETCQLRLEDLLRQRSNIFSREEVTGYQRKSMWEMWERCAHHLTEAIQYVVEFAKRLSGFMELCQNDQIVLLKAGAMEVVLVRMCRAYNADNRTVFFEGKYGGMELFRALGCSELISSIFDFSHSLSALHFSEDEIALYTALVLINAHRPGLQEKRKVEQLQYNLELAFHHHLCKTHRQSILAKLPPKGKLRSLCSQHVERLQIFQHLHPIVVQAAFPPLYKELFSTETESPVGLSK
Method in brief: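 Activity is scored as increase in GAL4-UAS reporter mRNA over DMSO, detected by fluorescent RT-PCR and capillary electrophoresis in HepG2 cells transiently expressing a RORg-Gal4 chimera, 24 h after dosing.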

Measured: AC50

Sequence of E-selectin (Homo sapiens) (P16581 whole entry, looked up): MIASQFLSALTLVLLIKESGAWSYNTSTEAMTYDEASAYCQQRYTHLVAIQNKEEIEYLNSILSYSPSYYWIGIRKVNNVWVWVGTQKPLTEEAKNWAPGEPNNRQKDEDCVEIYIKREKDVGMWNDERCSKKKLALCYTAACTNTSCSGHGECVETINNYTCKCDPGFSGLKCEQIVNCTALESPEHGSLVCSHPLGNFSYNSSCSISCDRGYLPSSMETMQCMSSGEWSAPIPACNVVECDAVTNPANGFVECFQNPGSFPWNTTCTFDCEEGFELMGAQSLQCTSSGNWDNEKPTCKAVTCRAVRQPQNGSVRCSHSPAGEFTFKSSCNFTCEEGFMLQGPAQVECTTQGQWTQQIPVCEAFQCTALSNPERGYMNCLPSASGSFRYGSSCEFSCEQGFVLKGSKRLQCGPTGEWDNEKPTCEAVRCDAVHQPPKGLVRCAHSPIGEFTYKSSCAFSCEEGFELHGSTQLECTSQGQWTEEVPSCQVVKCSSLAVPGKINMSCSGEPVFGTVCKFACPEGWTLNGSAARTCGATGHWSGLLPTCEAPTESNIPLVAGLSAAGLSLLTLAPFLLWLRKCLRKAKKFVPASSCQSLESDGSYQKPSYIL

O=[N+]([O-])c1ccc2c3c(cccc13)CC2
active: [2] 27.5 µM | [8] 13.7 µM | [12] 20 µM | [14] 8.8 µM
not listed: [20]
inactive: all other assays above

CC(C)(C)CC(C)(C)c1ccc(O)cc1
inactive: [1] | [3] | [11] | [18]
active: [2] 11.1 µM and 4.81 µM and 6.61 µM | [4] 7.99 µM | [5] 19.5 µM | [6] 9.66 µM | [7] 6.54 µM | [8] 6.4 µM | [9] 10.1 µM | [10] 12.4 µM | [12] 7.28 µM | [13] 33.7 µM | [14] 6.71 µM | [15] 11.4 µM | [16] 9.01 µM | [17] 13.3 µM | [19] 9.65 µM

CC(C)(c1ccc(OCC2CO2)cc1)c1ccc(OCC2CO2)cc1 (configuration not stated)
inactive: [1] | [2]

C=CCc1ccc(OC)cc1
inactive: [20] | [1] | [2] | [3]

O=[N+]([O-])c1c(Cl)c(Cl)cc(Cl)c1Cl
inactive: [1] | [3]
active: [2] 32.9 µM

O=C(O)C(F)(F)C(F)(F)C(F)(F)C(F)(F)C(F)(F)C(F)(F)F
inactive: [1] | [2] | [3] | [4] | [5] | [6] | [7] | [9] | [10] | [11] | [12] | [14] | [15] | [16] | [17] | [18] | [19]
active: [2] 51.7 µM and 56.5 µM | [9] 13.9 µM

Cl/C=C\C[N+]12CN3CN(CN(C3)C1)C2
inactive: [1]

Cc1ccccc1C(=O)Nc1cccc(OC(C)C)c1
inactive: [1] | [2] | [3]

COc1cc2c(cc1OC)[C@@]13CCN4CC5=CCO[C@H]6CC(=O)N2[C@H]1[C@H]6[C@H]5C[C@H]43
inactive: [20] | [3] | [11]

C=C(C)C#N
inactive: [1]

O=C(c1ccccc1)C(Cl)Cl
inactive: [20] | [1] | [2] | [3]

C=CC(=O)OCCCCCC(C)C
not listed: [3] | [8] | [13]
inactive: all other assays above

O=C1CCCN1
inactive: [1]

N#CCc1ccc(Cl)cc1
inactive: [20] | [1] | [2] | [3] | [11]

O=C1C2(Cl)C3(Cl)C4(Cl)C(Cl)(Cl)C5(Cl)C3(Cl)C1(Cl)C5(Cl)C24Cl (configuration not stated)
active: [2] 2.67 µM and 7.57 µM | [3] 4.37 µM and 56.4 µM | [4] 11.7 µM | [5] 9.67 µM | [6] 9.53 µM | [7] 8.77 µM | [8] 8.22 µM | [9] 22.3 µM | [10] 11.4 µM | [12] 5.96 µM | [13] 10.4 µM | [14] 5.21 µM | [15] 10.9 µM | [16] 6.58 µM | [17] 5.75 µM | [19] 9.73 µM
inactive: [1] | [2] | [3] | [11] | [18]

CC12CC1(C)C(=O)N(c1cc(Cl)cc(Cl)c1)C2=O (configuration not stated)
not listed: [13] | [20]
inactive: all other assays above

CC(Br)C(=O)O (configuration not stated)
inactive: [1]

CC(C)(C)c1cc(O)ccc1O
active: [4] 31.8 µM | [6] 35.2 µM | [10] 37 µM | [14] 39 µM | [15] 20 µM | [16] 28.1 µM | [18] 33.5 µM
not listed: [1] | [2] | [8] | [11] | [13]
inactive: all other assays above

COc1cc(-c2ccc(N)c(OC)c2)ccc1N
active: [2] 27.6 µM | [5] 5.28 µM | [6] 30 µM | [8] 25.5 µM | [9] 14.4 µM
inactive: [1] | [3] | [4] | [5] | [6] | [7] | [8] | [9] | [10] | [11] | [12] | [14] | [15] | [16] | [17] | [18] | [19]

O=C(NCO)NCO
inactive: [20] | [1]

COP(=S)(OC)Oc1ccc(Sc2ccc(OP(=S)(OC)OC)cc2)cc1
inactive: [1] | [2] | [3] | [10] | [11] | [13] | [17] | [18] | [19]
active: [4] 26.5 µM | [5] 7.5 µM | [6] 27.1 µM | [7] 11.8 µM | [8] 28.5 µM | [9] 7.51 µM | [12] 20 µM | [14] 13.6 µM | [15] 14.5 µM | [16] 9.79 µM

N#CCCO
inactive: [20] | [1] | [3]
